Each structure is given as a SMILES string. About 79,000 compounds went through this panel and 15% of them were active in at least one assay; those are over-represented in the sample as a whole. A number with no mark means an inactive call. Activity calls are given as the source filed them. Cut-off read from the data, not from the text of the source: active = growth inhibition above about 70%; inactive = the rest.

A short description of the assay: NCI Yeast Anticancer Drug Screen. Data for the sgs1 mgt1 strain (AID 161).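 Note: 0% = growth of cultures given vehicle only.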 The following applies: S. cerevisiae sgs1 mgt1 strain, at 50.0 µM, active compounds read high. An outline of the steps: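 Test agents were incubated with a DNA-repair-mutant yeast strain. Growth was then read and compared against vehicle-treated controls.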
For `Cc1cn(C2CC(Br)C(COC(c3ccccc3)(c3ccccc3)c3ccccc3)O2)c(=O)[nH]c1=O` (centres undefined), the growth inhibition is 98.2% (active).

Consider `CC1CCN(CCOC(=O)C(c2ccccc2)C2C=CCCC2)C1` (centres undefined), for which the growth inhibition is 51.1%.

Consider `C=CC(c1ccccc1)[C@@]1(OC(C)=O)C(=O)C(=O)OC1C1COC(C)(C)O1` (some centres undefined), for which the growth inhibition was 88.3% (active).

For the molecule `CC(C)S(=O)(=O)ON1C(=O)c2ccc(N(C)C)cc2C1=O`, the growth inhibition was 61.3%.

As to `CCCC(Sc1ccccc1)c1ccccc1NC(C)=O` (centres undefined), the growth inhibition is 89.9% (active).

Turning to `Oc1c(C(Nc2ccccn2)c2ccccc2)ccc2cccnc12` (centres undefined), the growth inhibition is 95.5% (active).

As to `CC(=O)NC1=C(Cl)C(=O)c2ccccc2C1=O`, the growth inhibition is 99.7% (active).

On to `CC1OC(c2ccc3c(c2)OCO3)OC1C` (centres undefined), for which the growth inhibition is 24.6%.

As to `CN(C)CC(CN1CCCC1)C(=O)c1ccccc1` (centres undefined), the growth inhibition is 66.5%.

With `O=S(=O)(O)c1ccc2c(c1)C1C(C3C2C2(Cl)C(Cl)=C(Cl)C3(Cl)C2(Cl)Cl)C2(Cl)C(Cl)=C(Cl)C1(Cl)C2(Cl)Cl` (centres undefined), the growth inhibition was 81% (active).

As to `Cc1cc(Cl)nc2ccc(Cc3ccc4nc(Cl)cc(C)c4c3)cc12`, the growth inhibition is -19.6%.

Turning to `CC1CCC2(C)C(CC=C(C=O)C2(O)C=O)C12CO2` (centres undefined), the growth inhibition was 94.5% (active).

For the molecule `Cc1c(C)c(C)c(C(=O)c2ccccc2C(=O)NCCSC(C)(C)C)c(C)c1C`, the growth inhibition was 83.3% (active).

For `O=[N+]([O-])C(=C1Nc2ccccc2N1)C(Cl)=C(Cl)Cl`, the growth inhibition is 9.85%.

Turning to `CCCCNc1ccc(C(=O)OC2CCN(C)CC2)c(Cl)c1`, the growth inhibition is 95.9% (active).

Consider `CC(C)(C)OC(=O)c1ccc(NCC2=C(Br)C(=O)C=CC2=O)cc1`, for which the growth inhibition is 83.4% (active).

As for `N#CC(c1ccc(Cl)cc1)c1ccc([N+](=O)[O-])cc1` (centres undefined), the growth inhibition is 60.9%.

Regarding `O=C(CC(=O)c1ccccc1NC1=Cc2ccccc2C(=O)C1=O)C(=O)NC1=C(Cl)C(=O)c2ccccc2C1=O`, the growth inhibition was 85.7% (active).

As to `O=S(=O)(Nc1ccc2c3c(cccc13)C=C2)c1ccccc1`, the growth inhibition was 79.8% (active).

Take `CC(=O)c1cccc(NC(=O)C(=O)NNc2n[nH]c(=S)n2N)c1`: the growth inhibition is 92.9% (active).

`Nc1ncc(C(=O)c2ccccc2)cc1[N+](=O)[O-]`: the growth inhibition is -5.95%.

For the molecule `COc1ccc2cc(C3CCCC3(C)CC(=O)O)ccc2c1` (centres undefined), the growth inhibition was 62.1%.

With `CNc1ccc(N=O)cc1`, the growth inhibition is 89% (active).

Take `S=c1sc2nc(Cl)nc(Cl)c2s1`: the growth inhibition was 89.5% (active).

As to `CC(=O)O/C=C1\c2ccccc2CCC1c1ccc2ccccc2c1` (centres undefined), the growth inhibition is 0.3%.

For the molecule `CC1(C)C2CCC(C2)C1OC(=O)c1ccccc1C(=O)O` (centres undefined), the growth inhibition is -6.05%.

`Cc1cc(=O)oc2c3c(ccc12)OC(c1ccc(Br)cc1)CC3=O` (centres undefined): the growth inhibition was 6.8%.

Regarding `Cc1cc(N(CCOS(C)(=O)=O)CCOS(C)(=O)=O)ccc1C=Nc1cccc(Cl)c1`, the growth inhibition is 70.8% (active).

As for `CN(C)CCOc1cc2c(c3ccccc13)-c1ccccc1C2O` (centres undefined), the growth inhibition is 67.8%.

In the case of `NC(=S)C(=Nc1ccccc1F)Nc1ccccc1F`, the growth inhibition is 61.6%.

Take `CCCCOc1ccc(NC(=S)Nc2ccc(OCCN(CC)CC)cc2)cc1`: the growth inhibition was 83.8% (active).

As for `CC1CCN(CC(=O)N2c3ccccc3Sc3cc4ccccc4cc32)CC1`, the growth inhibition was -14.6%.

With `CC(C)C1COC(c2ccc3ccccc3c2-c2c(O[Si](C)(C)C(C)(C)C)ccc3ccccc23)=N1` (centres undefined), the growth inhibition was 92.8% (active).

Take `CN(C)c1ccc(/C=C(\C#N)c2cccc(Cl)c2)cc1`: the growth inhibition was 10.8%.

As for `CCN(CC)CCNc1ccc(C)c2oc3ccc(O)cc3c(=O)c12`, the growth inhibition is 81.5% (active).

On to `CN(C)CC1CCc2c(ccc3ccccc23)C1=O` (centres undefined), for which the growth inhibition was 71.1% (active).

For `C[C@]12CCC(=O)C=C1CC[C@@H]1[C@@H]2[C@@H](O)C[C@@]2(C)[C@H]1CC[C@]2(O)C(=O)COC(=O)CCC1CCCC1`, the growth inhibition is 82% (active).

For the molecule `O=C(CSc1nnc(Cc2ccccc2)o1)Nc1ccc(Cl)cc1[N+](=O)[O-]`, the growth inhibition is 76.5% (active).

With `Cc1cccc2c1Oc1ccccc1C2N1C(=O)/C(=C/c2ccccc2Cl)SC1=S` (centres undefined), the growth inhibition was 38.4%.

The record behind these values is PubChem BioAssay (NCI).
